Shown are actives, neighbours in structure and some others; about 2.5% of the full set was active somewhere.
LEDGF integ inh – blockers of LEDGF/p75-dependent integrase strand transfer – biochemical, TR-FRET, high throughput, primary screen. TR-FRET IN-LEDGF/p75 DNA integration, Eu/Cy5. inhibition, % at 3.7 µM. 0.64% of 370,000 active;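 active = inhibition above the screen-wide mean plus 3 SD, cut at about 13% in these data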;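 note: signal is the Cy5 over europium emission ratio at 671 and 618 nm; 0% = plate median of compound wells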
MBD2 DNA inh – inhibitors of MBD2 binding to methylated DNA, primary screen, biochemical, TR-FRET, DNA-binding domain, human | MBD2 binding to methylated oligonucleotide | Methyl-CpG-binding domain protein 2 (Homo sapiens), Q9UBB5 | 0.31% of 370,000 active | inhibition, % at 4.4 µM | AID 686964, 2013; in the data active = inhibition above about 13%
UHRF1 MBD2 ctr – UHRF1 methylated DNA binding inhibitors, primary screen, counter-screen for MBD2 inhibitor project, biochemical, TR-FRET, human UHRF1, single concentration; E3 ubiquitin-protein ligase UHRF1 (Homo sapiens), Q96T88; UHRF1 binding to methylated oligo; inhibition, % at 4.4 µM; 0.75% of 370,000 active; in the data active = inhibition above about 21%;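 note: UHRF1 SRA domain binding a hemimethylated CpG hairpin DNA probe; 0% = median of test compound wells and 100% = reference inhibitor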
Target sequence (Q96T88 whole entry, looked up, the tested form may be a part): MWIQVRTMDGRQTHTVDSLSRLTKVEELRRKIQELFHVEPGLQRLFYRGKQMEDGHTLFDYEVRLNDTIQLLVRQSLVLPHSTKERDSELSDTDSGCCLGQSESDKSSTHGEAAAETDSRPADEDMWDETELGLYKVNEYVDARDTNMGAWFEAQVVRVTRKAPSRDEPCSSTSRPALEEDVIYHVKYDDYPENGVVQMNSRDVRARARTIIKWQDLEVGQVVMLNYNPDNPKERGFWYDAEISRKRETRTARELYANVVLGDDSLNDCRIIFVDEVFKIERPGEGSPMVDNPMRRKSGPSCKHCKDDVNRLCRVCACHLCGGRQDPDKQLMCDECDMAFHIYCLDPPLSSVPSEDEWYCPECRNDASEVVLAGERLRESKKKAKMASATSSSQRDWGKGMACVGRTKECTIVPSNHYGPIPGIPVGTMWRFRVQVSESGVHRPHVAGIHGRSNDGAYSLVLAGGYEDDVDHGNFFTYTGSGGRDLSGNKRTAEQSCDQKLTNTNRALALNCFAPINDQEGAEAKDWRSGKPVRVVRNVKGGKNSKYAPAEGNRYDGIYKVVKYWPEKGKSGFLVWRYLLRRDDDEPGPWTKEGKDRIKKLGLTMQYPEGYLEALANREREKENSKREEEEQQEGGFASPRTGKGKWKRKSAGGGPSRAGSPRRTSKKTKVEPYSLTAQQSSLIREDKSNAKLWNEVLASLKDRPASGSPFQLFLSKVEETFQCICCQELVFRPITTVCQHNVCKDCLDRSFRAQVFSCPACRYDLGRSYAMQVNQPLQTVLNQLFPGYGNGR
PRMT1 inh – PRMT1 methyltransferase inhibitors, primary screen, biochemical, fluorescence polarization; Protein arginine N-methyltransferase 1 (Homo sapiens), Q99873; recombinant PRMT1, activity-based probe fluorescence polarization; inhibition, % at 2.79 µM; 1.3% of 370,000 active; AID 652257, 2013;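 active = inhibition above about 21% made by adding two undisclosed values, limit read from the data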
PRMT1 inh conf – PRMT1 methyltransferase inhibitors, confirmation, biochemical, fluorescence polarization, triplicate | shares compounds with PRMT1 inh | recombinant His-PRMT1, activity-based probe fluorescence polarization | inhibition, % at 2.79 µM | 42% of 3,300 active;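 active = mean inhibition across replicates above the hit cutoff derived for the earlier primary screen, cut at about 22% in these data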
Starred values were filed as active, the others as inactive; · = no result shown.

SMILES | LEDGF integ inh | MBD2 DNA inh | UHRF1 MBD2 ctr | PRMT1 inh | PRMT1 inh conf
COC(=O)[C@]12C[C@H](CC(=O)NCCc3ccccc3OC)C(=O)N(Cc3ccco3)C1=C[C@H](C(C)(C)C)O[C@@H]2C | -1.0 | 0.3 | 0.8 | -0.5 | ·
Cc1ccc(CN(C)C(=O)c2ccccc2Oc2ccccc2)o1 | -2.4 | 2.9 | -0.6 | 34.5* | 14.4
COc1ccc(C(O)c2nc(-c3cccc4cccnc34)cs2)cc1 (configuration not stated) | -0.9 | 0.0 | -1.5 | 6.4 | ·
CCOc1ccc(N2C(=O)CC(NCCc3c[nH]c4ccccc34)C2=O)cc1 (configuration not stated) | -3.1 | -0.3 | 1.1 | 31.1* | 14.1
COc1ccc(CCNS(=O)(=O)c2cc3c4c(c2)CCN4C(=O)CC3)cc1 | -3.0 | 0.7 | 1.6 | -2.4 | ·
Cc1ccc(Cc2c(-c3ccco3)nc3ccc(Br)cn23)cc1 | 1.9 | 1.4 | -0.2 | 31.4* | 16.0
CCOC(=O)CC(=O)CSc1nccc(-c2cccnc2)n1 | -4.3 | -3.5 | 6.3 | 37.9* | 7.8
CS/C(=N\S(=O)(=O)c1cccs1)NC(=O)CSc1nc2ccccc2s1 | 1.7 | 1.4 | -0.9 | 28.3* | 33.2*
CCc1c(O)nc(SCC(=O)Nc2ccc(Cl)cc2)n(-c2ccccc2)c1=O | -4.9 | -1.2 | 3.3 | 37.6* | 35.1*
CC(C)(C)c1nnc(N/N=C/c2ccc(Br)cc2)n(N)c1=O | -2.5 | -1.7 | -0.8 | 3.2 | ·
CC(C1SC(=S)NC1=O)C1SC(=S)NC1=O (configuration not stated) | -12.1 | -2.2 | -15.3 | 88.5* | 51.5*
Cc1ccc(CS(=O)(=O)c2ncc(Cl)c(C(=O)Nc3ccc(OC(F)F)cc3)n2)cc1 | -3.6 | -2.8 | -0.9 | 29.2* | 21.4*
COc1ccccc1CNS(=O)(=O)c1cc(-c2cc(C)no2)ccc1C(C)C | 1.2 | -2.6 | 2.3 | -1.5 | ·
COC(=O)[C@@]1(Sc2ccc(OC)cc2)CC(=O)N[C@@H]1c1ccccc1 | 0.6 | 8.3 | 5.7 | 14.4 | ·
CC(C)CCN(C(=O)CCCSc1nc2ccccc2[nH]1)c1c(N)n(Cc2ccccc2)c(=O)[nH]c1=O | 0.6 | 2.5 | -0.3 | 5.9 | ·
CC(C)(C)c1csc(NC(=O)Cn2cnc3ccccc3c2=O)n1 | -2.4 | 1.9 | -3.2 | 29.4* | -0.3
N#CCN1CCC(c2cc(-c3ccco3)n[nH]2)CC1 | 4.8 | -7.4 | -1.6 | 57.0* | 3.0
CC(C)NC(=O)N(C)C[C@@H]1OCc2cn(nn2)CCCC(=O)N([C@@H](C)CO)C[C@H]1C | 3.0 | -0.9 | 1.7 | -2.3 | ·
O=C(NN1C(=O)C2C3C=CC([C@@H]2C1=O)C31CC1)c1ccccc1 (some centres not stated) | -2.4 | 1.7 | 1.1 | 4.8 | ·
CC(C)CC1CC(C)(c2csc(NNC(=O)c3ccccc3)n2)OC1=O (configuration not stated) | 5.4 | -5.5 | -1.8 | 41.5* | -3.3
Cc1ccc(C(=O)Nc2ccc(N3CCN(C(=O)c4cccs4)CC3)cc2)c(Cl)c1 | -0.7 | 0.3 | -0.5 | -0.5 | ·
O=C(NN=Cc1ccccc1C(=O)O)C(=O)NN=Cc1ccccc1C(=O)O | 0.2 | 2.2 | -0.1 | 103.9* | -0.6
CC[C@H](C)[C@H]1CNC(=O)C(=O)N1CC1CCN(CCc2ccc(Cl)c(Cl)c2)CC1 | -2.1 | -2.7 | -2.2 | -4.8 | ·
O=c1c2ccccc2[nH]c(=S)n1CCN1CCCC1 | 1.6 | 3.6 | 5.8 | 0.9 | ·
O=C1c2ccccc2[C@@H]2Cc3csc[n+]3[C@H]12 | -1.4 | -3.4 | -1.6 | 85.3* | 82.7*
SMILES | LEDGF integ inh | MBD2 DNA inh | UHRF1 MBD2 ctr | PRMT1 inh | PRMT1 inh conf
O=C(Nc1ccc(C(=O)N2CCCC2)cc1)C1CCCC1 | -1.4 | -0.1 | -3.7 | -0.7 | ·
CC(=O)c1ccc(S(=O)(=O)Nc2ccc(C(=O)N(C)CC(=O)Nc3cccc(C)c3C)cc2)cc1 | -5.5 | 1.7 | -0.4 | 5.5 | ·
NNC(=O)C(=O)/C=C1\NC2(CCCC2)Cc2ccccc21 | 1.8 | 3.5 | 1.0 | 2.8 | ·
COc1ccc(CN2C(=O)c3cccnc3C2=O)cc1S(=O)(=O)NCc1ccc(C)o1 | -1.3 | -0.3 | -2.7 | 41.2* | -1.3
C=CCn1c(O)c(C2=c3ccccc3=NC2=O)c2ccccc21 | -1.9 | 1.9 | 1.4 | 41.8* | 45.2*
CCC(/C=C1\Oc2ccc(OC)cc2N1C)=C\c1sc2ccccc2[n+]1CCCS(=O)(=O)[O-] | -1.1 | 0.4 | -2.0 | 49.4* | 10.3
O=C(CN1CSCC1=O)N1CCN(S(=O)(=O)c2cccc(F)c2)CC1 | 4.0 | -4.3 | 0.8 | -0.6 | ·
CC(C)(C)C(=O)N1CCN(c2ccc(Cl)cc2[N+](=O)[O-])CC1 | -2.4 | 1.4 | 4.3 | 2.5 | ·
COc1ccccc1CCc1nnc(CCC(=O)NCC(C)Oc2cccnc2)o1 (configuration not stated) | 2.7 | 5.4 | 17.7 | 0.7 | ·
O=C1CCC(=O)N1c1ccc(CSc2nc3ccccc3[nH]2)cc1 | 1.4 | -2.0 | 4.7 | 33.1* | 28.0*
O=C(CCCSc1nc2ccccc2s1)Nc1nccs1 | -5.2 | -3.8 | 6.1 | 4.0 | ·
COc1cc(C(c2nnnn2C(C)(C)C)N2CCN(c3nc4ccccc4s3)CC2)ccc1O (configuration not stated) | 0.6 | 0.1 | -4.8 | 44.1* | 31.2*
Cc1cccc(OCC(=O)Nc2ccc3c(C)cc(=O)oc3c2)c1 | 1.5 | 1.4 | 6.4 | 0.5 | ·
Cc1c(Br)c(=O)oc2c(Br)c(O)c(O)cc12 | -3.4 | 10.2 | 30.8* | 29.4* | 35.4*
Cc1ccc(OS(=O)(=O)c2cn(C)c(=O)n(C)c2=O)cc1C | 0.1 | 1.4 | -2.1 | -1.0 | ·
CN(CCO)c1cc(Sc2nc3ccccc3s2)c2nonc2c1[N+](=O)[O-] | 1.6 | -11.7 | -11.6 | 90.2* | 88.6*
COc1ccc(NC(=S)NCCN2CCC(C)CC2)cc1Cl | -0.6 | -3.9 | 4.3 | 48.0* | 46.2*
O=C(O)CSc1c2c(nc3cc(C(=O)Nc4cccc(C(F)(F)F)c4)ccc13)CCC2 | 7.3 | -0.4 | 1.4 | -6.1 | ·
CCCSc1nnc(NC(=O)c2sc3nc(-c4cccs4)ccc3c2N)s1 | 12.3 | 0.8 | 0.5 | 28.4* | 4.6
Nc1ccccc1SSc1ccccc1N | -6.4 | 2.4 | 3.2 | 82.6* | 83.8*
CC(C(=O)Nc1ccc(O)cc1C(=O)O)N1C(=O)/C(=C\c2cccs2)SC1=S (configuration not stated) | 0.2 | -0.5 | -3.8 | 58.2* | 28.0*
COc1ccc(S(=O)(=O)N(C)C[C@H]2Oc3c(NC(=O)Cc4ccccc4)cccc3C(=O)N([C@H](C)CO)C[C@@H]2C)cc1 | -5.4 | -3.7 | -1.4 | -1.6 | ·

Source: PubChem BioAssay (The Scripps Research Institute Molecular Screening Center)
